High-throughput results deposited in PubChem BioAssay by University of Kansas High Throughput Screening Laboratory.
mHTT-CaM PPI inh: mutant huntingtin-calmodulin interaction inhibitors – biochemical, AlphaScreen, primary screen; P42858; AlphaScreen His-mHTT/GST-CaM binding, luminescence; inhibition, % at 15 µM; 190,000 tested, 3.6% active
Pf apPOL inh: Pf-apPOL inhibitors, biochemical, fluorescence | Recombinant Pf-apPOL, molecular beacon fluorescence, 1.5 h | Plasmodium falciparum apicoplast DNA polymerase (apPOL) | 210,000 tested, 0.25% active | inhibition, % at 10 µM | AID 1794808, 2022
Numbers stand for hits; i = inactive; nt = no result shown. The list is not random: actives were taken first. Their share in the collection is about 3.5%. Cut-off read from the data, not from the text of the source: active = inhibition above about 50%; inactive = the rest.

SMILES | mHTT-CaM PPI inh | Pf apPOL inh
FC(F)(F)c1cccc(N2COc3ccc(Cl)cc3C2)c1 | i | i
COc1ccc(-c2noc(C3CCCN3C(=O)Nc3cccc(C)c3C)n2)cc1 (centres undefined) | i | i
FC(F)Oc1ccccc1C1CC(c2ccc(I)cc2)Nc2ncnn21 (centres undefined) | 53.0 | i
COc1cc(CN2CCN3CCCC3C2C)cc(Br)c1O (centres undefined) | i | i
Cc1ccc(C2=NN(C(=O)CN3CCOCC3)C(c3ccccc3F)C2)cc1 (centres undefined) | i | i
Cc1nccn1CC(O)Cn1c2ccc(Cl)cc2c2cc(Cl)ccc21 (centres undefined) | 99.6 | i
CCC(=O)NC(c1cccc([N+](=O)[O-])c1)c1ccc2cccnc2c1O (centres undefined) | 100.0 | i
CSc1nnc2c(n1)OC(c1ccncc1)Nc1ccc(Br)cc1-2 (centres undefined) | 54 | i
Nc1ccc2nc(-c3ccccc3-c3nc4ccc(N)cc4[nH]3)[nH]c2c1 | i | i
Cn1ccc2c(N3CCCCC3)cc3c(c21)C1CCC3C1 (centres undefined) | 77.6 | i
O=C1C(=Cc2ccco2)Oc2c1ccc1c2CN(Cc2ccc3c(c2)OCO3)CO1 | i | i
COc1cccc(-n2nc(C(=O)Nc3ccc(C)c(F)c3)c3ccccc3c2=O)c1 | i | i
CCCCC[C@@H](C)N1C[C@H](COCc2ccccc2)Oc2cc(N3CC[C@@H](N(C)C)C3)ccc2S1(=O)=O | i | i
COc1cc(S(=O)(=O)NCc2ccc3c(c2)OCO3)c(OC)cc1Br | i | i
CN(C)C(=O)C1CN(C(=O)c2cccs2)CC12CCCCC2 (centres undefined) | i | i
Cc1ccc(S(=O)(=O)N=C2C=C(C(C)C)C(=O)C(C(C)C)=C2)cc1 | i | i
C=CCn1c(=N)n(CC(=O)c2ccc(-c3ccccc3)cc2)c2ccccc21 | 52 | i
COc1ccc(NC(C)=O)cc1NC(=O)Cc1cn(Cc2ccccc2)c2ccccc12 | 82.9 | i
N#C/C(=C\c1ccco1)c1nc2ccccc2[nH]1 | i | i
CCOc1ccccc1NC(=O)c1c(NCc2ccccn2)sc2c1CCC2 | 58.0 | i
COc1ccc(C(CC(=O)N2CCOCC2)c2c(OC)cc(OC)c3c(-c4ccccc4)cc(=O)oc23)cc1 (centres undefined) | i | i
COc1ccc(NC(=O)N2CC(C)Oc3ccc(C)cc32)cc1 (centres undefined) | i | i
O=C(NCCCN1CCOCC1)C1CCN(Cc2ccc(Cl)cc2)CC1 | i | i
COc1cc(C2Nc3ccccc3NC3=C2C(=O)CC(c2ccc(C)cc2)C3)cc(Cl)c1O (centres undefined) | 62 | i
Cc1nc(C)c(-c2csc(Nc3ccc(N)cc3)n2)s1 | 86.6 | i
SMILES | mHTT-CaM PPI inh | Pf apPOL inh
CC(=O)N1CCc2sc(S(=O)(=O)N3CCN(c4ccccc4Cl)CC3)cc2C1 | 80.7 | i
O=C(CN1C(=O)C(c2ccccc2)=NC12CCCCC2)Nc1ccc(F)c(F)c1 | 100 | i
CCOc1cc([N+](=O)[O-])cc(C=Nc2ccc3ncccc3c2)c1O | i | i
Cc1ccccc1-c1cc(-c2ccccc2O)on1 | i | i
CC(C)NC(=O)N1CCc2c(c(COCc3cccc(F)c3)nn2C)C1 | i | i
Cc1ccc(C(=O)N2CCC(CCNS(=O)(=O)c3cc(C)c(C)cc3C)CC2)cc1 | i | i
CCn1nccc1C(=O)Nc1nc2ccc(S(=O)(=O)N(C)C)cc2s1 | i | i
O=C(NC1CC2CC1CN2S(=O)(=O)c1cc(F)cc(F)c1)c1ccccc1 (centres undefined) | i | i
S=C(NCCc1ccccc1)N1CCOCC1 | nt | i
Cc1ccc(C(=O)NC2CCN(c3nc4c(s3)c(C)nn4-c3ccccc3)CC2)cc1 | i | i
CCc1nc2c(NC(=O)C3CCCC3)cccn2n1 | i | i
Cc1ccnc(Nc2nc(-c3ccc(Cl)cc3)cs2)c1 | i | i
COc1ccccc1CCC(=O)N1CCn2cnnc2C1 | i | i
CN1C(=O)c2ccccc2C(C(=O)Nc2ccc(F)cc2Cl)C1c1ccc(F)cc1 (centres undefined) | i | i
CC(=O)Nc1cccc(N=Cc2cc(Cc3ccccc3)cc([N+](=O)[O-])c2O)c1 | 51 | i
O=C(c1cc(Cl)ccc1F)N1CCc2nc(-c3ccc(F)cc3)ncc2C1 | i | i
Cc1ccc(S(=O)(=O)N(c2ccc(C)cc2C)C(F)F)cc1 | i | i
O=[N+]([O-])c1ccc(NN=Cc2ccccc2)c([N+](=O)[O-])c1 | nt | i
Cc1ccc(C)n1-c1ccc(C(=O)NN)c(Cl)c1 | i | i
COc1ccccc1C(NC(C)=O)c1ccc2cccnc2c1O (centres undefined) | 100 | i
COc1ccccc1NC(=O)NCCC1CCN(C(=O)Nc2cccc(Cl)c2)CC1 | i | i
COc1ccccc1-c1nnc(NC(=O)C2CC(=O)N(c3ccc(F)cc3)C2)o1 (centres undefined) | i | i
O=C(NC1CCCCCCC1)C1c2ccccc2C(=O)N1Cc1ccccc1 (centres undefined) | i | i
COc1ccc2[nH]cc(CCN3CC(C(=O)Nc4ccc5c(c4)CCC5)CC3=O)c2c1 (centres undefined) | 61 | i
CCc1c(C)c(C#N)c2nc3ccccc3n2c1NCCCN1CCOCC1 | i | 83
SMILES | mHTT-CaM PPI inh | Pf apPOL inh
CCC(=O)NNC(=O)C(C)NC(=O)C12CC3CC(CC(C3)C1)C2 (centres undefined) | i | i
CC(=O)N1CCc2cc(N3CC(C(=O)NCc4ccccc4C)CC3=O)ccc21 (centres undefined) | i | i
CC(C)(C)c1ccc(C(=O)N2CCN(CCNC(=O)c3ccsc3)CC2)cc1 | i | i
Cn1ccc2c(N3CCCC3)cc3c(c21)C1CCC3O1 (centres undefined) | i | i
O=[N+]([O-])c1ccc(NNc2ccccc2)c([N+](=O)[O-])c1 | 69.3 | nt
Cc1ccc(NC(=O)COc2ccc(Br)cc2)c(C)c1 | i | i
Oc1c(C=NCc2ccccc2Cl)[nH]c2ccc(Br)c(Cl)c12 | 72 | i
COc1cc2c(cc1OC)C(C(=O)NCC1CCCO1)C(c1ccccc1F)N(C)C2=O (centres undefined) | i | i
COc1ccccc1C1CC(c2ccc(Cl)cc2)Nc2ncnn21 (centres undefined) | 54.0 | i
COc1cc([N+](=O)[O-])cc(C=Nc2ncccc2O)c1O | 72 | i
COc1cc(OC)c(OC)cc1C=C1Oc2cc(OC(=O)N3CCOCC3)ccc2C1=O | i | i
CCOc1ccccc1Oc1c(C)oc2cc(OCC=C(C)C)ccc2c1=O | i | i
CC1(C)CC(=O)C2=C(C1)N=C1c3ccccc3C(=O)C1C2c1ccccc1Cl (centres undefined) | i | i
CCCNc1cc(N2CCC(CCC(=O)N3CCCCCC3)CC2)ncn1 | i | i
CC(C)c1ccc(CN2CCN(c3ccc([N+](=O)[O-])cc3)CC2)cc1 | i | i
O=C(CCn1cncn1)Nc1ccc(F)cc1 | i | i
